In PubChem BioAssay AID489008 (National Center for Advancing Translational Sciences (NCATS), 2010) one finds Potency data, which are given here for 38 compounds.

Inconclusive results are not listed. Active and inactive are the calls of the source. Calls come from the whole dose curve; as a rule, active = well fitted inhibition curve with a large enough effect; inconclusive = small, poorly fitted or top-dose-only effect; inactive = flat fitted curve, though single readings scatter.
Potency is the fitted concentration of half-maximal effect.

Sequence of Ferritin light chain (Equus caballus) (P02791 2-175 limits assumed): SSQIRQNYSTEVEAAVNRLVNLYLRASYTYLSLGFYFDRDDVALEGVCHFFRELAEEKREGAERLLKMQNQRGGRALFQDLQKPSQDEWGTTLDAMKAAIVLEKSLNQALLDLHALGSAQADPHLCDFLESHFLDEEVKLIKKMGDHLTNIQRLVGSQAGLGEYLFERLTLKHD

The target in this test is Ferritin light chain (Equus caballus) (UniProt P02791). Put plainly: Confirmation Assay for Identification of Novel General Anesthetics. Note: nearly all actives have a fitted effect of over 40% in size. To be noted: apoferritin 1-aminoanthracene fluorescence displacement. The essentials:
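Horse apoferritin (10 uM) pre-loaded with 1-AMA (50% saturated, PBS) exposed to compounds 10 min at room temperature; loss of 1-AMA fluorescence (380/535 nm) scaled between free and bound ligand, curves fitted with Hill equation.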
Regarding `O=C(OCC(=O)C12CC3CC(CC(C3)C1)C2)c1cccnc1`, the Potency is 22.4 µM (active).

As for `Cc1ccc(-c2ccc(=O)n(CC(=O)NCCC(C)C)n2)cc1`, the Potency is 5.01 µM (active).

Take `O=C(CCc1ccccc1)NC(=S)Nc1ccccc1[N+](=O)[O-]`: the Potency is 15.8 µM (active).

With `Cc1ccc(NC(=O)N2CCCCCC2)cc1C`, the Potency is 6.31 µM (active).

Regarding `CCCCCc1ccc(C2=NNC(=O)CC2)cc1`, the Potency was 28.2 µM (active).

Take `CC(C)(C)CC(=O)Nc1ccc(Nc2ccccc2)cc1`: the Potency was 17.8 µM (active).

For `Cc1ccc(NC(=O)COC(=O)CSC(=S)N2CCOCC2)cc1`, the Potency is 15.8 µM (active).

Consider `Cc1ccc(NCc2cccnc2)c(Br)c1`, for which the Potency is 8.91 µM (active).

For `C=Cc1ccc(Cn2nc(-c3ccc(C)cc3)ccc2=O)cc1`, the Potency was 17.8 µM (active).

`COc1ccc(Cc2nnc(NC(=O)c3ccccc3F)s2)cc1`: the Potency was 25.1 µM (active).

For the compound `Nc1nc(SCC(=O)C23CC4CC(CC(C4)C2)C3)n[nH]1`, the Potency was 7.08 µM (active).

As to `CC(NC(=O)COC(=O)C1=COCCO1)C12CC3CC(CC(C3)C1)C2` (stereo not drawn), the Potency is 14.1 µM (active).

`N/C(=N\OC(=O)Cc1ccc(-c2ccccc2)cc1)c1ccncc1`: the Potency was 31.6 µM (active).

As to `CCCCSC(=O)Nc1ccccc1`, the Potency is 7.08 µM (active).

In the case of `CN(C(=O)c1cncc(Br)c1)C1C2CC3CC(C2)CC1C3` (stereo not drawn), the Potency was 12.6 µM (active).

Regarding `Cc1cccc(S(=O)(=O)NCCc2ccccc2)c1`, the Potency was 14.1 µM (active).

As to `Cc1ccc(C2=NN(CC(=O)NCCc3ccccc3)C(=O)CC2)cc1`, the Potency is 5.19 µM (active).

For `Cc1ccc(CCC(=O)Nc2cc(Cl)ccc2Cl)o1`, the Potency was 7.94 µM (active).

On to `O=C(Nc1ccc(Br)cc1)N1CCCCCC1`, for which the Potency was 25.1 µM (active).

Consider `CC(=O)c1cccc(NC(=O)CN2C(=O)NC3(CCCCCCC3)C2=O)c1`, for which the Potency is 14.1 µM (active).

`Cc1cc(C)cc(NC(=O)N2CCCCCCC2)c1`: the Potency was 6.31 µM (active).

In the case of `Clc1ccc(CNc2ccccn2)cc1`, the Potency is 15.8 µM (active).

`COC(=O)c1ccc(/C=N/OCC(=O)NC2CCCCCCC2)cc1`: the Potency was 7.94 µM (active).

Take `Fc1ccccc1CSc1nc2ccccc2[nH]1`: the Potency is 15.8 µM (active).

For the compound `O=C(NC1CCCCC1)N1CCCCCCC1`, the Potency was 14.1 µM (active).

On to `O=S(=O)(NCCCc1ccccc1)c1ccc(F)c(F)c1`, for which the Potency was 17.8 µM (active).

As to `Oc1ccc(C(=S)N2CCCCC2)cc1Cl`, the Potency is 17.8 µM (active).

Take `O=C(Nc1cccc(F)c1)N1CCCCCC1`: the Potency was 12.6 µM (active).

On to `Cc1sc2ncn(CC(=O)NCc3ccco3)c(=O)c2c1-c1ccccc1`, for which the Potency is 28.2 µM (active).

In the case of `Cc1cc(OCC(=O)N(C)C2CCCCC2)cc(C)c1Cl`, the Potency is 35.5 µM (active).

With `COc1cccc(NC(=O)N2CCCCCC2)c1`, the Potency was 14.1 µM (active).

Take `Cc1ccc(CNc2ccc(CNc3ncn[nH]3)cc2)cc1`: the Potency is 20 µM (active).

For the compound `CC(C)CCNC(=O)CN1N=C(c2ccc(Cl)cc2)CCC1=O`, the Potency is 5.19 µM (active).

As for `CCN(CC)C(=S)SCC(=O)c1ccccc1`, the Potency is 28.2 µM (active).

For `CC1(c2ccc(NC(=O)c3ccccc3F)cc2)CC1(Cl)Cl` (stereo not drawn), the Potency was 12.6 µM (active).

Consider `O=C(CCC(=O)c1ccc(Cl)cc1)OCC(=O)c1ccccc1`, for which the Potency was 17.8 µM (active).

Turning to `Cc1ccc(Cn2cccc(NC(=O)NC3CCCCC3)c2=O)cc1`, the Potency is 15.8 µM (active).

Take `COC(=O)c1ccc(/C=N/NC(=O)CC(=O)NC2CCCCC2)cc1`: the Potency was 7.08 µM (active).
